Potency data for 40 compounds are collected here from PubChem BioAssay (Tox21).

Inconclusive results are not listed. A call without a number means that no potency is given here. The source made the active and inactive calls. The call rests on the fitted dose curve; in most records, active means well fitted inhibition curve with a large enough effect in the repeat runs; inconclusive means weak or mixed curves; inactive means no such curve, though single readings can be large or run the other way.
Potency means the concentration at half of the fitted maximal effect.

Cytochrome P450 1A2 (Homo sapiens), sequence (P05177 whole entry, looked up): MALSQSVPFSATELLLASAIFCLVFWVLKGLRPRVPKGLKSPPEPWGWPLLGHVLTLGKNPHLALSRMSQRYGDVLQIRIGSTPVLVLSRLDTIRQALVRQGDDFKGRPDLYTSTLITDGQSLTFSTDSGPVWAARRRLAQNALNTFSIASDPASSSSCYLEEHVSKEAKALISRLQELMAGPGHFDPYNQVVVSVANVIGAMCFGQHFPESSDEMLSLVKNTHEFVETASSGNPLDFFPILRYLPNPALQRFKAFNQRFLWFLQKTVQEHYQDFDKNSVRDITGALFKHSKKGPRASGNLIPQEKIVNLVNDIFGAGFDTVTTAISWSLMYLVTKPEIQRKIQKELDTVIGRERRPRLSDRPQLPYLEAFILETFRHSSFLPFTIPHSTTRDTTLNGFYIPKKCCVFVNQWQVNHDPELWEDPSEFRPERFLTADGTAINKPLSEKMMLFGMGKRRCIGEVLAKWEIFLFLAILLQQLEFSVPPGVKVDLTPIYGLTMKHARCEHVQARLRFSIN

In the assay the target is Cytochrome P450 1A2 (Homo sapiens) (UniProt P05177). In words: Cytochrome P450 Family 1 Subfamily A Member 2 (CYP1A2) small molecule antagonists: luciferase reporter qHTS assay (AID 1671199). Further: nearly all actives have a fitted effect of over 50% in size. The note with it: P450-Glo CYP1A2 enzyme, luciferin luminescence, 1 h; series mostly up to 115 µM. The source says:
National Center for Advancing Translational Sciences [NCATS]
U.S. Environmental Protection Agency [EPA]
National Institutes of Environmental Health Sciences [NIEHS]
National Toxicology Program [NTP]
U.S. Food and Drug Administration [FDA]
Cytochrome P450 (CYP) enzymes are membrane-bound hemeproteins that play a key role in metabolism of drugs and xenobiotics. Evaluation of the effect of chemicals on CYP isozymes is useful to minimize the adverse drug reactions and toxicities in drug development process. Tox21 chemicals were tested for their effect on CYP enzyme activities by using P450-Glo (TM) screening systems (Promega Corporation, Madison, WI). These systems provide a luminescent method containing proluciferin substrates and are converted to luciferin products by CYP isozymes. The luciferin products formed are detected with a luciferin detection reagent, and the amount of light produced is proportional to CYP activity. P450-Glo (TM) CYP1A2 screening system (Catalog. No. V9770) was used to detect the compounds that interfere in CYP1A2 activity. The positive control compound used for CYP1A2 assay is furafylline (Sigma-Aldrich, St. Louis, MO).
Tox21 Assay Protocol Summary:
Two ul of enzyme-substrate mix was dispensed into medium binding white/solid 1536-well plates (Greiner Bio-One North America Inc., Monroe, NC) using a BioRaptr Flying Reagent Dispenser (FRD, Beckman Coulter, Brea, CA). Compounds dissolved in DMSO and positive control (furafyllline) were transferred to the assay plates at 23 nl using a Pintool station (Wako, San Diego, CA). The assay plates were incubated at room temperature for 10 min. Then 2 ul of NADPH regeneration solution was added to each well of the assay plates using an FRD and incubated at room temperature for 1 h. The reaction was stopped by adding 4 ul of detection reagent using an FRD and after 20 min incubation at room temperature the luminescence signal was measured using a ViewLux plate reader (Perkin Elmer, Shelton, CT). Data were expressed as relative luminescence units.
As for `c1cc2c(c(N3CCNCC3)c1)OCCO2`, the Potency result was “inactive”.

Turning to `CC(CCc1ccccc1)NC(C)C(O)c1ccc(O)cc1` (stereo not given), the Potency was 15.5 µM (active).

Take `CCC1(c2ccccc2)C(=O)N=C(O)NC1=O` (stereo not given): the Potency entry was “inactive”.

On to `CNC(=O)Oc1c(C(C)(C)C)cc(C)cc1C(C)(C)C`, for which the Potency result was “inactive”.

On to `CCCCOC(=O)c1ccccc1C(=O)O`, for which the Potency entry is “inactive”.

Consider `CNC(=O)Oc1ccc(N(C)C)c(C)c1`, for which the Potency is 11.2 µM (active).

With `C=C(C)CN(CC)c1c([N+](=O)[O-])cc(C(F)(F)F)cc1[N+](=O)[O-]`, the Potency was 31.7 µM (active).

For the compound `COc1cccc(C(=O)NN(C(=O)c2cc(C)cc(C)c2)C(C)(C)C)c1C`, the Potency entry is “inactive”.

Consider `O=[N+]([O-])c1ccc2c3c(cccc13)CC2`, for which the Potency is 2.24 µM (active).

In the case of `CCN(CC)c1nc(C)cc(OP(=S)(OC)OC)n1`, the Potency is 1.78 µM (active).

On to `CCNc1nc(NC(C)C)nc(OC)n1`, for which the Potency was 25.2 µM (active).

For `Cc1cc(C)c(C(=O)P(=O)(C(=O)c2c(C)cc(C)cc2C)c2ccccc2)c(C)c1`, the Potency was 71 µM (active).

As to `O=C(Oc1ccc(Br)cc1)N1CCN2CCC1CC2`, the Potency result was “inactive”.

On to `O=c1oc2ccccc2c(O)c1C1CCCc2ccccc21` (stereo not given), for which the Potency entry is “inactive”.

Regarding `CNC(=O)Oc1ccccc1C1OCCO1`, the Potency was 25.1 µM (active).

In the case of `COc1cc2c(cc1OC)[C@@]13CCN4CC5=CCO[C@H]6CC(=O)N2[C@H]1[C@H]6[C@H]5C[C@H]43`, the Potency entry was “inactive”.

Regarding `Nc1cnn(-c2ccccc2)c(=O)c1Cl`, the Potency result was “inactive”.

Regarding `O=C(O)c1ccc2[nH]cc(CCCCN3CC=C(c4ccccc4)CC3)c2c1`, the Potency entry is “inactive”.

For `CCC(=O)C(CCN(C)C)(c1ccccc1)c1ccccc1`, the Potency result was “inactive”.

Take `ClCCOCOCCCl`: the Potency entry is “inactive”.

Turning to `ClC(Cl)(Cl)C(Cl)(Cl)Cl`, the Potency result is “inactive”.

In the case of `CCOP(=S)(OCC)Oc1cc(-c2ccccc2)on1`, the Potency is 3.17 µM (active).

Consider `CCCCCCI`, for which the Potency result was “inactive”.

For the compound `CNCC(=O)c1ccc(O)c(O)c1`, the Potency result is “inactive”.

For the compound `COc1cc(OC)nc(Oc2cccc(Oc3nc(OC)cc(OC)n3)c2C(=O)O)n1`, the Potency result is “inactive”.

For the compound `COP(=S)(OC)Oc1c(Cl)cc(C)cc1Cl`, the Potency was 8.94 µM (active).

Regarding `CN1CCC(N(Cc2ccccc2)c2ccccc2)CC1`, the Potency entry is “inactive”.

Regarding `C[C@H]1CCC[C@H](O)CCCCCc2cc(O)cc(O)c2C(=O)O1`, the Potency was 35.8 µM (active).

In the case of `COC(=O)C(c1ccccc1)C1CCCCN1` (stereo not given), the Potency entry was “inactive”.

For `Cc1cc(C)nc(Nc2ccccc2)n1`, the Potency is 6.33 µM (active).

As to `CCOC(=O)CP(=O)(OCC)OCC`, the Potency result was “inactive”.

For the compound `CCCSC(=O)Cl`, the Potency result is “inactive”.

As to `[As]#[In]`, the Potency result is “inactive”.

Regarding `O=C(NCO)NCO`, the Potency result is “inactive”.

Take `Cc1nc(N)nc(N)n1`: the Potency entry was “inactive”.

Consider `Nc1c(Br)cc([N+](=O)[O-])cc1[N+](=O)[O-]`, for which the Potency is 1.8 µM (active).

As to `C[C@]12CC[C@H]3[C@@H](CCC4=CC(=O)CC[C@@]43C)[C@@H]1CC[C@@H]2C(=O)O`, the Potency entry was “inactive”.

On to `CNC(=O)O/N=C(\C)SC`, for which the Potency entry is “inactive”.

Take `CN(C)CCc1ccc(O)cc1`: the Potency result was “inactive”.

On to `COC(=O)c1ccccc1S(=O)(=O)NC(=O)Nc1nc(C)cc(C)n1`, for which the Potency entry was “inactive”.
